Experimental data taken from PubChem BioAssay AID1631 (National Center for Advancing Translational Sciences (NCATS), 2009).
Screen size: about 260,000 compounds; about 890 (0.34%) were called active. Inconclusive results (about 1%) are left out. The entries come from a sample that favours actives as a whole. Entries that show only a call come without a potency. A number with no mark means an inactive call. The call rests on the fitted dose curve; in most records, active means well fitted activation curve with a large enough effect; inconclusive means small, poorly fitted or top-dose-only effect; inactive means no such curve, though single readings can be large or run the other way.

target: Pyruvate kinase PKM (Homo sapiens) (UniProt P14618); experiment: qHTS Assay for Activators of Human Muscle isoform 2 Pyruvate Kinase; details: purified PKM2, Kinase-Glo ATP luminescence; Potency: activation; series mostly up to 57.5 µM; further: nearly all actives have a fitted effect of over 55% in size
In short: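 hPK-M2, >95% pure; 0.1 mM ADP / 0.5 mM PEP final; imidazole pH7.2 buffer w/ 7 mM MgCl2, 50 mM KCl; 1 h RT; Kinase-Glo lum. Intermediate enzyme activity for dual inhibitor/activator qHTS.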
Potency means the concentration at half of the fitted maximal effect.

Sequence of Pyruvate kinase PKM (Homo sapiens) (P14618 whole entry, looked up, canonical isoform): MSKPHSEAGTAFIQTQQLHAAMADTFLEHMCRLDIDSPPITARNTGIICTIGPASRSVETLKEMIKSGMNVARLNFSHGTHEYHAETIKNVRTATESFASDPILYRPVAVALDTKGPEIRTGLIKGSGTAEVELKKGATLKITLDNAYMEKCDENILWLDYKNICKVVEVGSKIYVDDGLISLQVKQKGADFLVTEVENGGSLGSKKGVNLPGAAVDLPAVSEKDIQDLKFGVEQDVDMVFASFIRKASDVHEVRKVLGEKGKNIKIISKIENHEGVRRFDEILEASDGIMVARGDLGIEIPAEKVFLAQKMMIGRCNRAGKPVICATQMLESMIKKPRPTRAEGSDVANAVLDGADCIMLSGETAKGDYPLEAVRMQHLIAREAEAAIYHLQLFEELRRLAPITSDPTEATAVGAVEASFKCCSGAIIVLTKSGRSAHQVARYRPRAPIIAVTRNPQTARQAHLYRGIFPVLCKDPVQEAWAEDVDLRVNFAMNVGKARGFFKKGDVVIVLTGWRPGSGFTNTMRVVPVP

Row | Compound | Potency | activation
1 | COc1nnc(-c2ccc(C)c(S(=O)(=O)N(C)C)c2)c2ccccc12 | inactive | –
2 | CCn1c(=O)c(=O)n(CC)c2cc(S(=O)(=O)N3CCc4ccccc43)ccc21 | inactive | –
3 | COc1cc(/C=C/C(=O)N2CCc3ccccc3C2)cc(OC)c1OC | inactive | –
4 | Cc1ccc(S(=O)(=O)N2CCN(C)CC2)cc1 | inactive | –
5 | COc1cccc(OCC(O)CNC(=O)c2oc3c(C)c(C)ccc3c2C)c1 (centres undefined) | inactive | –
6 | CC(C)c1ccc(S(=O)(=O)N2CCN(C(=O)c3ccc(N4CCCC4)c([N+](=O)[O-])c3)CC2)cc1 | inactive | –
7 | CCOc1ccccc1NC(=S)N1CCN(c2cccc(C)c2C)CC1 | – | -8.49% [at 11.5 µM, 0% is enzyme alone, no compound]
8 | O=C(Nc1ccc(C(=O)N2CCCCC2)cc1)c1cccc([N+](=O)[O-])c1 | inactive | –
9 | COc1ccc(NS(=O)(=O)c2ccc(N3CCN(CCO)CC3)c([N+](=O)[O-])c2)cc1 | inactive | –
10 | Nc1nnc(SCn2nnc3ccccc3c2=O)s1 | inactive | –
11 | CN1CCCN(S(=O)(=O)c2ccc3c(c2)OCCO3)CC1 | 3.55 µM (active) | –
12 | COc1ccc(Cl)cc1NC(=O)c1cccc(N2C(=O)C3CC=CCC3C2=O)c1 (centres undefined) | inactive | –
13 | COCCNc1cc(-c2ccccc2)nc2cc(-c3cccc(F)c3)nn12 | inactive | –
14 | O=C(Nc1ncc([N+](=O)[O-])s1)C1COc2ccccc2O1 (centres undefined) | inactive | –
15 | CC(=O)c1cc2c(cc1NC(=O)Cn1nc(-c3ccc(F)cc3)ccc1=O)OCO2 | inactive | –
16 | CCOc1ccccc1N1C(=O)CC(Sc2nccc(C)n2)C1=O (centres undefined) | inactive | –
17 | O=C(CCCC(=O)N1CCN(c2cccc(Cl)c2)CC1)c1ccccc1 | inactive | –
18 | CS(=O)(=O)Nc1ccc(C2=NN(S(C)(=O)=O)C(c3cccs3)C2)cc1 (centres undefined) | inactive | –
19 | COc1cc(NC(=O)C2=CC(c3ccc(C)cc3)=NS(=O)(=O)N2C)cc(OC)c1OC | inactive | –
20 | CC(=O)c1ccc(N2CCN(C(=O)c3ccc4nc[nH]c4c3)CC2)cc1 | inactive | –
21 | O=c1c2ccccc2nnn1CSc1nnnn1-c1ccccc1 | 28.2 µM (active) | –
22 | O=C(NCCN1CCN(C(=O)c2cccc([N+](=O)[O-])c2)CC1)C(=O)NCc1ccc(Cl)cc1 | inactive | –
23 | C/C(=N\N(C)C)c1ccc(OCCOc2ccc([N+](=O)[O-])cc2)cc1 | inactive | –
24 | N#C[C@]1(S(=O)(=O)c2ccccc2)C[C@@H]2ON=C(c3cccc(Br)c3)[C@@H]2C1 | inactive | –
25 | COc1ccc(-n2cc(-c3ccccc3)c3c(=S)nc[nH]c32)cc1 | – | -7.56% [at 0.46 µM, 0% is enzyme alone, no compound]

Row | Compound | Potency | activation
26 | CC/C(O)=N\S(=O)(=O)c1ccc(N=NN(C)C)cc1 | inactive | –
27 | Cc1ccccc1NC(=O)CSc1nc2ccc(Nc3nc(N4CCOCC4)nc(N4CCOCC4)n3)cc2s1 | inactive | –
28 | CC(=O)N1c2ccc(S(=O)(=O)N3CCCC(C(=O)Nc4cccc(F)c4)C3)cc2CC1C (centres undefined) | inactive | –
29 | CN(C)N=Nc1ccc2nc[nH]c2c1 | 10 µM (active) | –
30 | Cc1ccc(NC(=S)Nc2ccc(F)cc2)cc1 | inactive | –
31 | O=C(NCc1ccc(Cl)cc1)C1CCN(S(=O)(=O)c2cccs2)CC1 | inactive | –
32 | C=CCNC(=S)/N=c1/ccccn1Cc1ccccc1 | inactive | –
33 | CCn1c(SCc2cc(=O)n3ccsc3n2)nc2ccccc21 | inactive | –
34 | CCSc1nsc(NC(=O)Nc2ccccc2OC)n1 | inactive | –
35 | COc1ccc(C2CC(c3ccc([N+](=O)[O-])cc3)=NN2C(C)=O)cc1 (centres undefined) | 12.6 µM (active) | –
36 | O=C(NCc1ccco1)c1cccn2c(=O)c3c4c(sc3nc12)CCCC4 | 25.1 µM (active) | –
37 | CC[C@]1(c2ccccc2OC)C(=O)N(C(=O)OC)N1C(=O)OC | inactive | –
38 | O=C(NCc1cccs1)C1CCN(S(=O)(=O)c2ccc(Cl)cc2)CC1 | 14.1 µM (active) | –
39 | COC(=O)c1[nH]c2cccc(C)c2c1NC(=O)CN1CCCc2ccccc21 | inactive | –
40 | CC(=O)OCCN(CCCn1c(-c2ccncc2)nc2ccccc21)c1nc(-c2ccc(C)cc2)cs1 | inactive | –
41 | O=c1cc(Cn2nnc(-c3ccc(Cl)cc3)n2)nc2sccn12 | 14.1 µM (active) | –
42 | O=C(Nc1ccc(N2CCOCC2)c(Cl)c1)c1ccc(S(=O)(=O)N2CCOCC2)cc1 | inactive | –
43 | CC(C)c1ccc(NC(=O)C2CCCN(S(=O)(=O)c3cccnc3)C2)cc1 (centres undefined) | inactive | –
44 | COC(=O)c1ccccc1NC(=O)C1CCN(C(=O)N2CCOc3ccccc32)CC1 | inactive | –
45 | O=C(NCc1ccc(Cl)cc1)c1cc2c(nc3sccn32)s1 | inactive | –
46 | Cc1noc(C)c1CSCC(=O)N(CCC(C)C)c1c(N)n(Cc2ccccc2)c(=O)[nH]c1=O | inactive | –
47 | CC1(C(=O)NCCc2c[nH]c3ccccc23)C=CC2(CCCCC2)N1C(=O)c1ccccc1 (centres undefined) | inactive | –
48 | CCOC(=O)c1ccc(NC(=O)Cc2cccs2)cc1 | inactive | –
49 | O=C(Nc1ccc(S(=O)(=O)Nc2ccccn2)cc1)c1ccccc1 | inactive | –
50 | NS(=O)(=O)c1cccc(NC(=O)CN2CCCc3ccccc32)c1 | inactive | –

Row | Compound | Potency | activation
51 | COc1ccc(CNS(=O)(=O)c2cc(-c3cc(C)no3)ccc2C(C)C)cc1 | – | 2.22% [at 0.46 µM, 0% is enzyme alone, no compound]
52 | O=C(c1ccc2c(c1)OCCO2)C1CCN(S(=O)(=O)c2cccc(F)c2)CC1 | inactive | –
53 | Cn1c(SCC(=O)N2CCCCC2)nc2c(c1=O)SCC2 | inactive | –
54 | Fc1ccc(/C=N/Nc2nc(-c3cccnc3)nc3ccccc23)cc1 | inactive | –
55 | COc1ccc(C2CC(c3ccccc3)=NN2C(=O)c2ccc(Cl)c([N+](=O)[O-])c2)cc1 (centres undefined) | inactive | –
56 | Nc1cccc(S(=O)(=O)Nc2ccc(SC(F)F)cc2)c1 | 14.1 µM (active) | –
57 | COC(=O)c1[nH]c2ccccc2c1NC(=O)CN1CCCc2ccccc21 | 28.2 µM (active) | –
58 | COc1ccc(NC(=O)CSc2nc3ccccc3c(=O)n2C)cc1 | inactive | –
59 | CC(=O)CCC(=O)c1ccc2ccccc2c1 | inactive | –
60 | CCN(CC)CCn1c(N)c(S(=O)(=O)c2ccccc2)c2nc3ccccc3nc21 | inactive | –
61 | CCn1c(SCc2ccccc2)nc2c(c1=O)SCC2 | inactive | –
62 | COc1ccc(Nc2ncnc3ccc(Br)cc23)c(OC)c1 | inactive | –
63 | CCN(C(=O)COc1ccc(C(=O)c2ccccc2)cc1)c1ccccc1 | inactive | –
64 | Cc1cc(NC(=O)c2ccco2)c(=O)n(Cc2c(F)cccc2Cl)c1 | inactive | –
65 | CSc1nc2ccc(S(=O)(=O)N3CCc4ccccc43)cc2s1 | 2.24 µM (active) | –
66 | CCOc1ccc(NS(=O)(=O)c2ccc(OCC(=O)NCCCOC)cc2)cc1 | inactive | –
67 | COc1ccc(-n2nc(C(=O)NCC(=O)N3CCN(c4ccccc4OC)CC3)c3ccccc3c2=O)c(OC)c1 | inactive | –
68 | Cc1ccccc1-c1nnn(CC(=O)c2ccc(S(=O)(=O)N3CCCC3)cc2)n1 | 7.94 µM (active) | –
69 | O=C(N/N=C/c1cccc(OCc2ccccc2)c1)c1ccc(Br)o1 | inactive | –
70 | CCCn1c(C2CCCN2c2nc(-c3ccc(OC)cc3)cs2)nc2ccccc21 (centres undefined) | inactive | –
71 | Cc1ccc(S(=O)(=O)c2c(N)n(C)c3nc4ccccc4nc23)cc1 | 12.6 µM (active) | –
72 | Brc1c(CSc2nncc3ccccc23)nc2ccccn12 | 4.47 µM (active) | –
73 | COc1ccccc1-c1nnc(SCC(=O)Nc2cc(C)on2)o1 | inactive | –
74 | CCCCC(C(=O)NC(C)(C)C)N(Cc1ccccc1)C(=O)c1snc(C(N)=O)c1N (centres undefined) | inactive | –
75 | COC(=O)c1ccc(COc2ccc(/C=C/C(=O)c3ccc(OC)c(CSCC(=O)O)c3)cc2OC)cc1 | inactive | –

Row | Compound | Potency | activation
76 | N=c1oc2ccccc2cc1C(=O)NCc1ccccc1 | inactive | –
77 | FC(F)(F)c1cccc(Nc2ncnc3ccccc23)c1 | inactive | –
78 | O=C(Nc1nnc(S(=O)(=O)N2CCCCCC2)s1)c1cccc(Br)c1 | inactive | –
79 | NC(=S)c1ccc(C(N)=S)o1 | 15.8 µM (active) | –
80 | CCOC(=O)c1cccc(NC(=O)C2CCN(c3ncnc4c3nc3n4CCCCC3)CC2)c1 | – | 0.194% [at 0.46 µM, 0% is enzyme alone, no compound]
81 | CCC(=O)Nc1nc(C)c(C(=O)Nc2cccc(Cl)c2)s1 | inactive | –
82 | COc1ccc(C2=NN(C(C)=O)C(c3ccccc3)C2)cc1 (centres undefined) | inactive | –
83 | C=CCn1c(SCC(=O)NCC2CCCO2)nc2sc(C)c(C)c2c1=O (centres undefined) | inactive | –
84 | O=C(Cc1ccc(Cl)cc1)NC(=S)Nc1ccccc1O | inactive | –
85 | O=C(/C=C/c1ccc([N+](=O)[O-])o1)NNC(=O)c1ccc(F)cc1 | inactive | –
86 | O=C(CNc1cccc(S(=O)(=O)N2CCCCC2)c1)Nc1ccccc1F | inactive | –
87 | O=C(NC(=S)NC1CCCCC1)c1ccc(Cl)cc1 | inactive | –
88 | CCS(=O)(=O)Nc1ccc(C2=NN(C(C)=O)C(c3cccs3)C2)cc1 (centres undefined) | 4.47 µM (active) | –
89 | O=C(Nc1ccc(Cl)cc1)c1cccc(OC(=S)N2CCOCC2)c1 | inactive | –
90 | Cc1nc(SCC(=O)Nc2cc(C)on2)c2c(C)c(C)sc2n1 | inactive | –
91 | CC(C)c1ccc(NC2CCCN(C(=O)c3ccncc3)C2)cc1 (centres undefined) | inactive | –
92 | COc1cccc(NC(=O)CSc2nnc(Cc3ccc(OC)c(OC)c3)o2)c1 | 14.1 µM (active) | –
93 | O=c1c2ccccc2nc(CSc2nnnn2-c2ccccc2)n1-c1ccccc1 | inactive | –
94 | O=C(CNC(=O)c1ccc(F)cc1)c1ccccc1 | – | 0.121% [at 11.5 µM, 0% is enzyme alone, no compound]
95 | CCN1C(=S)N[C@@H](CCc2ccccc2)[C@H](C(=O)OC)[C@H]1C | inactive | –
96 | CCOC(=O)c1cc(C(=O)Nc2ccc(S(=O)(=O)Nc3ccc(OC)cc3)cc2)nn1C | inactive | –
97 | O=C(c1ccccc1)N1CCN(C(=O)c2cc3nc(-c4ccccc4)cc(C(F)(F)F)n3n2)CC1 | inactive | –
98 | Cc1cccc(NC(=S)NCCc2ccc(Cl)cc2)c1C | inactive | –
99 | CC1CCN(C(=S)NC(=O)c2ccccc2Br)CC1 | inactive | –
